The values below come from publication PMC7862700, “An all-to-all approach to the identification of sequence-specific readers for epigenetic DNA modifications on cytosine”.

What all share (assay): DAPPL (digital affinity profiling via proximity ligation, sequencing); 10 mM Tris-HCl pH 7.5, 50 mM NaCl, 1 mM DTT, 4% glycerol, room temperature, 30 min; GST-TFs on glutathione beads, 16-mer random dsDNA library, 0.1% formaldehyde crosslink after washing; high values mean tight binding
One assay deals with T1, FLI1 (Homo sapiens, UniProt Q01543 1-452).
T1 sequence: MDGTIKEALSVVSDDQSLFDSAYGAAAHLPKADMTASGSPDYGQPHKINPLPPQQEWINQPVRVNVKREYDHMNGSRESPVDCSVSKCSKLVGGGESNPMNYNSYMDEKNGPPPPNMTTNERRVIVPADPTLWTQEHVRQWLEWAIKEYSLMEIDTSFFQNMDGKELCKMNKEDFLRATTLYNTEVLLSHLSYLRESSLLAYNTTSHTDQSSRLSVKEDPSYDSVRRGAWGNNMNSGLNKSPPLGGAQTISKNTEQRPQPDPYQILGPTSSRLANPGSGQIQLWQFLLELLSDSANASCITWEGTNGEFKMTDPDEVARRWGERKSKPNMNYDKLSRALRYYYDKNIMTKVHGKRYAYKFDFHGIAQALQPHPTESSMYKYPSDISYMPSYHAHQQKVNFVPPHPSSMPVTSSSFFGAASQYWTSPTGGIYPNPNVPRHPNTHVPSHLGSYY
Conditions: protein: recombinant; tags: N-terminal GST; dsDNA, one strand shown. Put shortly: (§1)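 Pools were built from human transcription factors expressed in yeast as GST fusions, captured on glutathione beads and DNA-barcoded, along with a tag-only sample. Incubation with 200 nmole of a 16-mer random double-stranded DNA library lasted 30 min at room temperature in Tris/NaCl/DTT/glycerol buffer, and was followed by washing, 0.1% formaldehyde crosslinking, proximity ligation, PCR amplification and Illumina NextSeq500 sequencing. Binding signal is the quotient of each hexamer's read frequency for a factor and its frequency for the tag-only sample.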

In the next assay the target is T2, ELK1 (Homo sapiens, UniProt P19419 1-428).
T2 sequence: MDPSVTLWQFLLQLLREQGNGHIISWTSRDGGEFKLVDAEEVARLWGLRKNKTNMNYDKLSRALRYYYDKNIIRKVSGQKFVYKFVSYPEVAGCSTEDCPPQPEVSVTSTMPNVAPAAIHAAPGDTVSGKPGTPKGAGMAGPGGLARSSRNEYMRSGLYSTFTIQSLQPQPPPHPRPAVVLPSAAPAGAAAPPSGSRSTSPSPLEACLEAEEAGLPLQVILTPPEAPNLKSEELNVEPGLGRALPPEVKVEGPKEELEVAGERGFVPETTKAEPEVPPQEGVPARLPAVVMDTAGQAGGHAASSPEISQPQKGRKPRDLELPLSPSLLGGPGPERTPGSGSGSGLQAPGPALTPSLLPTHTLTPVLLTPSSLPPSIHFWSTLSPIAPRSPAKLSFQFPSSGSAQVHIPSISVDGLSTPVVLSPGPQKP
Conditions: protein: recombinant; tags: N-terminal GST; dsDNA, one strand shown. An outline of the steps: as §1

A further assay concerns the target T3, GABPA (Homo sapiens, UniProt Q06546 1-454).
T3 sequence: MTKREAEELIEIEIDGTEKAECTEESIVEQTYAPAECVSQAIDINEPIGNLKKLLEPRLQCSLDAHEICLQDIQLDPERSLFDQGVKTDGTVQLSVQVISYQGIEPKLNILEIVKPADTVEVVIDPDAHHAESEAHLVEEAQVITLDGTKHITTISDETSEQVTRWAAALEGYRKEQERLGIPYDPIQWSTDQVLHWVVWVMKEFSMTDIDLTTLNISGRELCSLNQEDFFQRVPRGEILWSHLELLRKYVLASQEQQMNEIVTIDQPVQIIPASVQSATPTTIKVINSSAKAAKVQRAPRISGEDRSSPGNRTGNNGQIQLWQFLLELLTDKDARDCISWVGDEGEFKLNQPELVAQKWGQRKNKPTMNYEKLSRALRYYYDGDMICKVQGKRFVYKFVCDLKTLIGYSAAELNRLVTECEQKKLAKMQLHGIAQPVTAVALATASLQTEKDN
The following applies: protein: recombinant; tags: N-terminal GST; dsDNA, one strand shown. An outline of the steps:
as §1

The next assay has as its target T4, ERG (Homo sapiens, UniProt P11308 1-479).
T4 sequence: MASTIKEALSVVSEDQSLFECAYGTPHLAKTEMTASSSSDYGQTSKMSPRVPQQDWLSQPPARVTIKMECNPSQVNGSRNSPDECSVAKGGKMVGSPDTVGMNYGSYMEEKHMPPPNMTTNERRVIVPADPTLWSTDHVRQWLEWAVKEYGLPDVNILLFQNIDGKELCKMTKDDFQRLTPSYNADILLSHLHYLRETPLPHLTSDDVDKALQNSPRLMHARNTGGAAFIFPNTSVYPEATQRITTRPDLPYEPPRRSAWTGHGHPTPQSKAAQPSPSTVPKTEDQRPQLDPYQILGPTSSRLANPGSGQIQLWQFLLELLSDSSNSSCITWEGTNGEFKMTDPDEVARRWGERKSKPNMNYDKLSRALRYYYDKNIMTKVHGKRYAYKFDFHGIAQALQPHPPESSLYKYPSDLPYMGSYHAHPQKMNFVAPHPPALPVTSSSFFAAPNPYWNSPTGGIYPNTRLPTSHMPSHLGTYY
The following applies: protein: recombinant; tags: N-terminal GST; dsDNA, one strand shown. An outline of the steps: as §1

The target in another assay is ELF1 (Homo sapiens, UniProt P32519 1-619). The following applies: protein: recombinant; tags: N-terminal GST; dsDNA, one strand shown. An outline of the steps:
as §1

In a further assay the target is T5, EHF (Homo sapiens, UniProt Q9NZC4 1-300).
T5 sequence: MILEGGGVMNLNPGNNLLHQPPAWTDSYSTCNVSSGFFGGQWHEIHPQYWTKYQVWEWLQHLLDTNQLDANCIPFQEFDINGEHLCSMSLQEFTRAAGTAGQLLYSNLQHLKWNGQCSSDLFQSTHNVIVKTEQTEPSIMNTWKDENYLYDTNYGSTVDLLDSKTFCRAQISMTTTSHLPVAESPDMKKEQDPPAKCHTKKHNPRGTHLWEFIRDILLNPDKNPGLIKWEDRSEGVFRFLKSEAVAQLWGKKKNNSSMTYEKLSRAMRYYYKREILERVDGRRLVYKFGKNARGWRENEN
Conditions: protein: recombinant; tags: N-terminal GST; dsDNA, one strand shown. An outline of the steps:
as §1

The next assay deals with SPI1 (Homo sapiens, UniProt P17947 1-270). The following applies: protein: recombinant; tags: N-terminal GST; dsDNA, one strand shown. An outline of the steps: as §1
The target of the next assay is SPIB (Homo sapiens, UniProt Q01892 1-262). Conditions: protein: recombinant; tags: N-terminal GST; dsDNA, one strand shown. An outline of the steps:
as §1

A further assay addresses T6, ELK3 (Homo sapiens, UniProt P41970 1-407).
T6 sequence: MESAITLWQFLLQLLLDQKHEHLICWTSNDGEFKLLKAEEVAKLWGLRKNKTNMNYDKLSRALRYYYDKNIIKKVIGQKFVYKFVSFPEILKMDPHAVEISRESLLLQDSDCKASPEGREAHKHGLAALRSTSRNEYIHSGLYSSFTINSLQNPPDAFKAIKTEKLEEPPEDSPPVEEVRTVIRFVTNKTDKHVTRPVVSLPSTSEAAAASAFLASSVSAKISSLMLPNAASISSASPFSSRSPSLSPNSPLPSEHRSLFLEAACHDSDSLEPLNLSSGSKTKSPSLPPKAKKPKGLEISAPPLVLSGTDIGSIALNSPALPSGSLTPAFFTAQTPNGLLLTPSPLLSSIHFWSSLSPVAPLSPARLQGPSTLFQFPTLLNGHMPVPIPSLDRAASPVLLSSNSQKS
Conditions: protein: recombinant; tags: N-terminal GST; dsDNA, one strand shown. Put shortly: as §1

For a further assay, the target named is T7, FEV (Homo sapiens, UniProt Q99581 1-238).
T7 sequence: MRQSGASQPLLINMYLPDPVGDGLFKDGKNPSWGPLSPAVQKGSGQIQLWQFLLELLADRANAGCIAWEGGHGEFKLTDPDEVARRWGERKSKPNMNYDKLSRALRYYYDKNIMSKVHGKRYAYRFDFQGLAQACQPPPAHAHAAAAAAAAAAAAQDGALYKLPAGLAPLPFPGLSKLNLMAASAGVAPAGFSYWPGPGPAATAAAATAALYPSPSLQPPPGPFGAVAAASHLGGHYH
The following applies: protein: recombinant; tags: N-terminal GST; dsDNA, one strand shown. An outline of the steps: as §1

A further assay addresses ETV5 (Homo sapiens, UniProt P41161 1-510). The following applies: protein: recombinant; tags: N-terminal GST; dsDNA, one strand shown. Put shortly: as §1
Another assay addresses HSF1 (Homo sapiens, UniProt Q00613 1-529). The following applies: protein: recombinant; tags: N-terminal GST; chain copies: 3; dsDNA, one strand shown. Put shortly:
as §1

The target in another assay is T8, SPIC (Homo sapiens, UniProt Q8N5J4 1-248).
T8 sequence: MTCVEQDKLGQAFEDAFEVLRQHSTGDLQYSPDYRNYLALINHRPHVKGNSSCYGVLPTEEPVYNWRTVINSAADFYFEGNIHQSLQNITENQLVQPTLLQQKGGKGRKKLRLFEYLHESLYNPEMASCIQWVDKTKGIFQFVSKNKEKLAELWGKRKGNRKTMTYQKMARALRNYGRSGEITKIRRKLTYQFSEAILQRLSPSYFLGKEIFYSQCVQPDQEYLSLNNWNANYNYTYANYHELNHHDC
Conditions: protein: recombinant; tags: N-terminal GST; dsDNA, one strand shown. Put shortly:
as §1

The target in another assay is ELF4 (Homo sapiens, UniProt Q99607 1-663). Conditions: protein: recombinant; tags: N-terminal GST; dsDNA, one strand shown. An outline of the steps: as §1
Sequence of ELF4 (Q99607 whole entry): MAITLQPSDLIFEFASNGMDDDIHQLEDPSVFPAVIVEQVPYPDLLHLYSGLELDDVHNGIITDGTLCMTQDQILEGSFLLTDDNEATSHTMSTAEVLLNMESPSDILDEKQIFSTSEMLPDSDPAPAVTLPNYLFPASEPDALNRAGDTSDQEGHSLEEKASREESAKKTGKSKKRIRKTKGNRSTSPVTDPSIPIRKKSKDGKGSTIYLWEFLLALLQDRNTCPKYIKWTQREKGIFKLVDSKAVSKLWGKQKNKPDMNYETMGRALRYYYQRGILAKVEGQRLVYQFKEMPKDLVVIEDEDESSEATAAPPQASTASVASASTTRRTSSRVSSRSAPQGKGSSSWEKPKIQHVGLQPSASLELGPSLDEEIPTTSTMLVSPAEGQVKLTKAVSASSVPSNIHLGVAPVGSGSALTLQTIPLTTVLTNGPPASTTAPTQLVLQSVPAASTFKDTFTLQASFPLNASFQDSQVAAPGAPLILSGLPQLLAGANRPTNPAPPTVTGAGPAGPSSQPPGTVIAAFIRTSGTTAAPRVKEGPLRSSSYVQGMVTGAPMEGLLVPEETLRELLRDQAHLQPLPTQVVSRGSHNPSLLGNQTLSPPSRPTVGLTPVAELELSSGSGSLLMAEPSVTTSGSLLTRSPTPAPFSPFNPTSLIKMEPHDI
The target of a further assay is T9, ELK4 (Homo sapiens, UniProt P28324-2 1-405).
T9 sequence: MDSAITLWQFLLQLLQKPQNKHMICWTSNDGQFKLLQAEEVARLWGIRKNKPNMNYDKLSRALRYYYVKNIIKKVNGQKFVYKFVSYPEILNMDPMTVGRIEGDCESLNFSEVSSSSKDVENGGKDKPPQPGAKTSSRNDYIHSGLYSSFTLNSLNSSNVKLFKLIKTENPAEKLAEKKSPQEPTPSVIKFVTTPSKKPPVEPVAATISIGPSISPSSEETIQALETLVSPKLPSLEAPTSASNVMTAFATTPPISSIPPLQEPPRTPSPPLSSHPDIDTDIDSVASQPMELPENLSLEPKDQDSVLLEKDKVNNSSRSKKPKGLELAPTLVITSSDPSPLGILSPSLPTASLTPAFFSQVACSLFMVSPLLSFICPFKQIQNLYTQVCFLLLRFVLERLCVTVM
The following applies: protein: recombinant; tags: N-terminal GST; dsDNA, one strand shown. Put shortly: as §1

The target of the next assay is T10, ETV2 (Homo sapiens, UniProt O00321 1-342).
T10 sequence: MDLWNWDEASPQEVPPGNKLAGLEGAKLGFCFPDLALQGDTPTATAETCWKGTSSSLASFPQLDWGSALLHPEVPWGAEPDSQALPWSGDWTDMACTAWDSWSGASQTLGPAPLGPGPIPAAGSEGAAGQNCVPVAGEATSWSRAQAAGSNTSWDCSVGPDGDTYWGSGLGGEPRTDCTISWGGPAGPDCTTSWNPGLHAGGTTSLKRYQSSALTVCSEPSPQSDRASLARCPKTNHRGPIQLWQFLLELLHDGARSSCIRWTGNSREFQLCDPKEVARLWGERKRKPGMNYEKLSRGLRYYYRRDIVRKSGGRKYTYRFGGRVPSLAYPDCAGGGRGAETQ
Conditions: protein: recombinant; tags: N-terminal GST; dsDNA, one strand shown. An outline of the steps: as §1

A further assay concerns the target T11, ELF3 (Homo sapiens, UniProt P78545 1-371).
T11 sequence: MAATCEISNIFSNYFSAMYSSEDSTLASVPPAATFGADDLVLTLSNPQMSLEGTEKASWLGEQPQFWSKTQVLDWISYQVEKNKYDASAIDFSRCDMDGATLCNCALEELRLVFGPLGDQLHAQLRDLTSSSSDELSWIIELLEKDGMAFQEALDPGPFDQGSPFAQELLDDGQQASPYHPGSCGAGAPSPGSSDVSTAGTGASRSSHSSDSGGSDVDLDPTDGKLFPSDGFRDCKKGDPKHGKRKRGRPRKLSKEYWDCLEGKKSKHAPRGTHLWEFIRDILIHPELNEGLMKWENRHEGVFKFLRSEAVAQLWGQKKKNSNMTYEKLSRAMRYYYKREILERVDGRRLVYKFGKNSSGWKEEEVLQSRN
The following applies: protein: recombinant; tags: N-terminal GST; dsDNA, one strand shown. Put shortly:
as §1

The target of the next assay is CRX (Homo sapiens, UniProt O43186 1-299). Conditions: protein: recombinant; tags: N-terminal GST; dsDNA, one strand shown. An outline of the steps: as §1
Sequence of CRX (O43186 whole entry): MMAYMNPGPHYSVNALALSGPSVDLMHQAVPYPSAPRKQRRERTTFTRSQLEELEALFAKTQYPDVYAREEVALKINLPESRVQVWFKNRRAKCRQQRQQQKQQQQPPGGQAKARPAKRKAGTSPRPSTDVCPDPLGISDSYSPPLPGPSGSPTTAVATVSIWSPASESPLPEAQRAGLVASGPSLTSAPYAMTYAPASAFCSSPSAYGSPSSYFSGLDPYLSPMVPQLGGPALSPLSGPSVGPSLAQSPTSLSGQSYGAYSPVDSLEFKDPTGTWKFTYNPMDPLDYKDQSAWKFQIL
For a further assay, the target named is ETV1 (Homo sapiens, UniProt P50549 1-477). Conditions: protein: recombinant; tags: N-terminal GST; dsDNA, one strand shown. An outline of the steps:
as §1

Sequence of ETV1 (P50549 whole entry): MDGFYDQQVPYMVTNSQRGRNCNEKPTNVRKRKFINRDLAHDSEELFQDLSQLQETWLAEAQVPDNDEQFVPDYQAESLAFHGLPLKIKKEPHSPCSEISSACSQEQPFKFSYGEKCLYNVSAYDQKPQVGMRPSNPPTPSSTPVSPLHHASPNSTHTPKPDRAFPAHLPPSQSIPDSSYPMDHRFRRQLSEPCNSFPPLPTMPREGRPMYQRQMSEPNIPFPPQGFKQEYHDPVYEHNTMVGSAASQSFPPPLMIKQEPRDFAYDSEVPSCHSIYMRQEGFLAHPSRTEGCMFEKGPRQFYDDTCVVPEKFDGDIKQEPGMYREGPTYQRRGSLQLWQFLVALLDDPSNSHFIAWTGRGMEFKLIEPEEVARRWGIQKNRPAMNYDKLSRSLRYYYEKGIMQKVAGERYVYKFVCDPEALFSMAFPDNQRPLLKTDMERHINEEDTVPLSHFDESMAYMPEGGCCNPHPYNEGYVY
Sequence of ETV5 (P41161 whole entry): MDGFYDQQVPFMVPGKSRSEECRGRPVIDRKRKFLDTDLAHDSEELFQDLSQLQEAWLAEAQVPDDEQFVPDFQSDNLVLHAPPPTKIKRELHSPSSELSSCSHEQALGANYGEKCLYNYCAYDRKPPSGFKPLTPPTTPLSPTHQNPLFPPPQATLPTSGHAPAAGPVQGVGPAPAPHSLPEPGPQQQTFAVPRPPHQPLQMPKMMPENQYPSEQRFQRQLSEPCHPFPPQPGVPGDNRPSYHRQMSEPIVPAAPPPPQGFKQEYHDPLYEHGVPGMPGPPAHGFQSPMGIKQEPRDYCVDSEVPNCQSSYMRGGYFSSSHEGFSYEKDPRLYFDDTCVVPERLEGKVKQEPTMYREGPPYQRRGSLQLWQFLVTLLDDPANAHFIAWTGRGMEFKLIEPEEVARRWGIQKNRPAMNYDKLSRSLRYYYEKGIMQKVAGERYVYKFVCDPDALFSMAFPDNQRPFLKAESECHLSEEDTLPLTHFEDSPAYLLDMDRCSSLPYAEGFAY
Sequence of ELF1 (P32519 whole entry): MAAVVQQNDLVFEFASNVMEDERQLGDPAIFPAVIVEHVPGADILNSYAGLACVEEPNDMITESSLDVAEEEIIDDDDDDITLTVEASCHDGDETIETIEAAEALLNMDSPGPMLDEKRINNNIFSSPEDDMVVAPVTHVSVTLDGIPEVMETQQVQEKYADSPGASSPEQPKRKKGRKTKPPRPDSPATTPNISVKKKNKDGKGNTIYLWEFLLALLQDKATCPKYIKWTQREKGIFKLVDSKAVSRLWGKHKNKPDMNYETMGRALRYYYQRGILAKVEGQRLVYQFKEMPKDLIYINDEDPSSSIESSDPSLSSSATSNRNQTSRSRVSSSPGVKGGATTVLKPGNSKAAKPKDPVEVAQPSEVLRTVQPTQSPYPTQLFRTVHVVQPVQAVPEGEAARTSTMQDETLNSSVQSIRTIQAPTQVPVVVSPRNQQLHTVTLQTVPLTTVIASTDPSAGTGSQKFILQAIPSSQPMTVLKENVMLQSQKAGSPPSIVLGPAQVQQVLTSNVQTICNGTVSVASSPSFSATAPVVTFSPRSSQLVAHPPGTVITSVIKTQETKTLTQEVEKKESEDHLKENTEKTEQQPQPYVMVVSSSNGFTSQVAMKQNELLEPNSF
Sequence of SPIB (Q01892 whole entry): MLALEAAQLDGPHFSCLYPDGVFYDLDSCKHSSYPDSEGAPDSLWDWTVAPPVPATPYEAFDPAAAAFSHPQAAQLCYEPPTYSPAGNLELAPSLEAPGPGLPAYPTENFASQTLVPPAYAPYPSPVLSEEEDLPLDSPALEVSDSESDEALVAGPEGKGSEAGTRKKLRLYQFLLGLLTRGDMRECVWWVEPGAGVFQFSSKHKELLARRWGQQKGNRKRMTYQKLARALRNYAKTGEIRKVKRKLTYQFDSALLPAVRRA
Sequence of HSF1 (Q00613 whole entry): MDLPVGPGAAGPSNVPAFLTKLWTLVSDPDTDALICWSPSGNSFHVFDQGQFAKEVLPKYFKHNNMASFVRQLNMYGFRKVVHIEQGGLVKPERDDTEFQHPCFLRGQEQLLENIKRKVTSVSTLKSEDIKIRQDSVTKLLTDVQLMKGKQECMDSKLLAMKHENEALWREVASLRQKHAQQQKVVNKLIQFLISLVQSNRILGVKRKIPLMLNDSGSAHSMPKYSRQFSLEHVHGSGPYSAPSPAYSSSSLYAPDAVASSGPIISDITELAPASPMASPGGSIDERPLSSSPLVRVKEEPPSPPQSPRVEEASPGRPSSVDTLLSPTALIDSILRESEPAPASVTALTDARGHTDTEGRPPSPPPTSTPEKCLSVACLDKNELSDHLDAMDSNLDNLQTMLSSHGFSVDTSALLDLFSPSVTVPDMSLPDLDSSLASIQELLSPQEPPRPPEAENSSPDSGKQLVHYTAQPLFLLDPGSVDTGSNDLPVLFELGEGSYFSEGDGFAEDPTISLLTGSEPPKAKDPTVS

On to TAATGA, for which the binding signal in the assay with FLI1 is 1.09 fold enrichment (6-mer frequency, TF over GST control); with ELK1 it was 1.21 fold enrichment (6-mer frequency, TF over GST control); in the assay with GABPA, 1.26 fold enrichment (6-mer frequency, TF over GST control); with ERG, 1.02 fold enrichment (6-mer frequency, TF over GST control); with ELF1 it was 1.1 fold enrichment (6-mer frequency, TF over GST control); with EHF, 1.2 fold enrichment (6-mer frequency, TF over GST control). Further, the binding signal with SPI1 is 1.22 fold enrichment (6-mer frequency, TF over GST control); with SPIB it was 1.16 fold enrichment (6-mer frequency, TF over GST control); with ELK3 it was 1.21 fold enrichment (6-mer frequency, TF over GST control); in the assay with FEV, 1.12 fold enrichment (6-mer frequency, TF over GST control); with ETV5, 1.12 fold enrichment (6-mer frequency, TF over GST control); with HSF1, 1.37 fold enrichment (6-mer frequency, TF over GST control). In addition, the binding signal with SPIC was 1.11 fold enrichment (6-mer frequency, TF over GST control); in the assay with ELF4, 1.17 fold enrichment (6-mer frequency, TF over GST control); in the assay with ELK4, 1.12 fold enrichment (6-mer frequency, TF over GST control); with ETV2, 1.13 fold enrichment (6-mer frequency, TF over GST control); with ELF3, 1.12 fold enrichment (6-mer frequency, TF over GST control); with CRX it was 1.7 fold enrichment (6-mer frequency, TF over GST control). In the assay with ETV1, the binding signal is 1.19 fold enrichment (6-mer frequency, TF over GST control).
